Compound activity from PubChem BioAssay.
Most compounds without a hit are left out; they make up all but 4.6% or so of the library.
TRHR enhancer – qHTS for Small Molecule Agonists and Allosteric Enhancers of Human TRH Receptor: Primary Screen for Enhancers. Thyrotropin-releasing hormone receptor (Homo sapiens), P34981. TRHR cells, fluo-8 calcium fluorescence, EC20 TRH enhancement. enhancement, % at 2 µM. 0.66% of 360,000 active. AID 493056, 2011; in the data active means enhancement above about 30%; further: 0% is about no effect
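TRHR-expressing cells loaded with fluo-8 calcium dye were read kinetically (ex 480/em 530) during compound addition, then stimulated with an EC20 of TRH (10 nM final). Enhancement of the Gq-mediated intracellular calcium response was scored.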
D1 antagonist – Antagonist of Human D 1 Dopamine Receptor: qHTS; HEK293 TREx D1 cells, calcium flux, dopamine EC80; hits give low values; D(1A) dopamine receptor (Homo sapiens), P21728; 3.2% of 360,000 active; AID 504652, 2011; activity change, negative = inhibition, % at 10 µM; in the data active means activity change below about -30%; further: on the % scale 0 is the no-effect control and ±100 the full control effect
Target sequence (P21728 whole entry, looked up): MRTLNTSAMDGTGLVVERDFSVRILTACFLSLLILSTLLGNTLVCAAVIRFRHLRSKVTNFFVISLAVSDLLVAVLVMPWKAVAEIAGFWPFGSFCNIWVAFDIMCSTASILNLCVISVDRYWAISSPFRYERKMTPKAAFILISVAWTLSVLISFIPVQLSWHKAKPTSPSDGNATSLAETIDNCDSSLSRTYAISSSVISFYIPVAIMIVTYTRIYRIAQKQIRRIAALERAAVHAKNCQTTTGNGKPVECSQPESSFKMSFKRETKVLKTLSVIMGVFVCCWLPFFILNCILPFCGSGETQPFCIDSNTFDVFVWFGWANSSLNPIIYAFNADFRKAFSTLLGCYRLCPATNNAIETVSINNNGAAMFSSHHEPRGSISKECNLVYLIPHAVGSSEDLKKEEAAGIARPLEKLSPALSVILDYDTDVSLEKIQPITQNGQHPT
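Inducible Hek293 Trex D1 cells (tetracycline, overnight, 30 C). Calcium dye 30–90 min RT. Antagonist mode: EC80 dopamine added after 180 s compound read.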
D1 ag – Allosteric Agonists of the Human D1 Dopamine Receptor: qHTS. HEK293 T-REx D1 cells, calcium flux, agonist mode. D(1A) dopamine receptor (Homo sapiens), P21728. 1% of 360,000 active. AID 504660, 2011. activation, % at 2 µM; further: 0% is about no effect
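Agonism was scored from calcium flux recorded over 180 s (1 read/s) after pintool compound addition, following a 10-cycle baseline. Cells were inducible force-coupled HEK293 TREx D1, plated overnight at 30 C and loaded with no-wash calcium dye.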
TRHR agonist – qHTS for Small Molecule Agonists and Allosteric Enhancers of Human TRH Receptor: Primary Screen for Agonists; Thyrotropin-releasing hormone receptor (Homo sapiens), P34981; TRHR cells, calcium flux fluo-8, FDSS agonist mode; activation, % at 2 µM; 0.18% of 360,000 active; AID 493084, 2011; further: 0% is about no effect
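Read-out: compound-evoked intracellular calcium rise in TRHR cells, fluo-8 dye, kinetic FDSS fluorescence at 1 s/cycle following a 10-cycle baseline. Cells cultured overnight before dye loading (30 min–1.5 h, RT).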
D1 potentiator – Potentiators of Human D1 Dopamine Receptor: qHTS. AID 504651, 2011. 0.036% of 360,000 active. D(1A) dopamine receptor (Homo sapiens), P21728. HEK293 TREx D1 cells, calcium flux, dopamine EC20 potentiation. potentiation, % at 10 µM; in the data active means potentiation above about 30%; further: 0% is about no effect
Active calls of the source: *; ! = not confirmed by another sample. Unless noted, no stated cut-off is given here; in the data, active means activation above about 30%; inactive means the rest.

SMILES	TRHR enhancer	D1 antagonist	D1 ag	TRHR agonist	D1 potentiator
CN1CCN(C(=O)c2cccc(COc3cc(Cl)ccc3Cl)c2)CC1	-3	-43*	2	0	-14
CCOC(=O)C1CCN(C(=O)CN2C(=O)c3ccccc3S2(=O)=O)CC1	0	1	4	0	-2
O=C(Nc1ccc(Br)cc1)c1ccc(Br)c(S(=O)(=O)N2CCCCC2)c1	-10	-43*	9	2	4
O=C(CN1CCN(C(=O)c2cccc(S(=O)(=O)N3CCCC3)c2)CC1)Nc1cccc(F)c1	-4	-33*	3	0	-4
COc1ccc(-n2nc3c(N4CCC(C(=O)NCc5ccccc5C)CC4)nnc(C)c3c2C)cc1	-14	-2	76*!	0	12
Cn1c2cc(Br)sc2c2cnn(Cc3ccccc3F)c(=O)c21	-2	3	0	-1	8
Cc1nn(C)c(C(=O)NNC(=S)NCc2ccccc2)c1Cl	39*	-32*	6	0	-6
COc1ccc(CCC(=O)N2CCCc3ccccc32)cc1	12	-37*	-2	0	-2
CN1C(=O)Cc2cc([S+](=O)([O-])N3CCN([S+](=O)([O-])c4c(F)cccc4F)CC3)ccc21	-2	-13	3	1	-7
C/C(=N\NC(=O)c1nnn(-c2nonc2N)c1-c1cccs1)c1ccc(C)cc1	15	23	87*	10	4
Cc1ccc(S(=O)(=O)N2CCN(S(=O)(=O)N3CCC(C)CC3)CC2)c(C)c1	-3	5	3	0	0
O=[N+]([O-])c1cccc(S(=O)(=O)c2ccc(NCCO)c([N+](=O)[O-])c2)c1	-11	-44*	6	0	-2
CCOC(=O)C1(CCc2ccccc2)CCN(Cc2ccc(O)cc2)CC1	2	-86*	18	0	-6
COc1ccc(CCNC(=O)Cn2c(=O)n(-c3ccc(C)c(C)c3)c(=O)c3c(C)c(C)sc32)cc1OC	-7	4	3	-1	2
Cn1c(=O)c(C(=O)COc2ccc(C#N)cc2)c(N)n(Cc2ccccc2)c1=O	1	-18	59*	10	0
Cc1cccc(C(=O)NCC(=O)N2CCN(S(=O)(=O)/C=C/c3ccccc3)CC2)c1	-1	-43*	0	-1	-4
CCCOC1CCCN(C(=O)c2ccc(OC3CCN(C(=O)CCOC)CC3)cc2)C1 (stereo unspecified)	3	-1	2	0	-6
CCOC(=O)c1cc(CC)sc1NC(=O)CN1CCN(C(=O)c2ccco2)CC1	-6	-27	109*	0	-8
CCCCNC(=S)NC(=O)c1ccc([N+](=O)[O-])cc1	2	-46*	3	0	-6
O=C(NNC(=O)C1CC2CCC1C2)c1sc2ccccc2c1Cl (stereo unspecified)	-6	-34*	3	-1	-5
O=C1CCCc2ccccc2N1Cc1ccccc1Cl	-12	-35*	3	8	-2
CCOc1ccc(NC(=O)C2CCN(c3nnc(C)c4c(C)n(-c5ccccc5)nc34)CC2)cc1	-4	7	1	0	-1
Cn1c(=O)oc2cc(S(=O)(=O)N3CCC(C(=O)N4CCN(c5ccc(Cl)cc5)CC4)CC3)ccc21	-4	-18	8	0	-3
Cc1ccc(C(=O)n2nc(C)c(S(=O)(=O)N3CCCCCC3)c2C)cc1C	35*	-15	4	0	-3
Cc1ccc(-c2ccc(SCC(=O)c3ccccc3)nn2)cc1	1	-17	5	1	-4
SMILES	TRHR enhancer	D1 antagonist	D1 ag	TRHR agonist	D1 potentiator
CCc1ccccc1NC(=O)CN1C(=O)C2CCCN2c2ccc(S(=O)(=O)N(CC)CC)cc21 (stereo unspecified)	-3	8	5	0	-3
COc1ccc(OC)c(NC(=O)c2c(NCc3cccs3)sc3c2CCCCC3)c1	-2	21	0	0	7
O=C(CSc1nnc(-c2ccc(O)cc2)n1Cc1ccco1)c1ccccc1	19	-14	2	-1	3
C=CCn1ccc(=NC=C(C#N)C#N)c2ccccc21	0	-6	31*	17	-12
CCN(CC)c1ccc2cc(C#N)c(=O)oc2c1	-1	-6	32*	18	-3
COc1ccc(OCC(=O)NCC2(N3CCN(C)CC3)CCCCC2)cc1	-12	11	5	0	-1
Cc1ccc(F)cc1CNC(=O)C1CCC(=O)N(CCc2ccccc2)C1 (stereo unspecified)	-2	4	0	-1	1
O=C(CCC1CCCN(C(=O)c2ccc3c(c2)OCO3)C1)NCc1ccc(F)c(F)c1 (stereo unspecified)	-3	-30*	1	-1	-4
CCOC(=O)C1(Cc2ccc(Cl)cc2)CCN(C(C)Cc2ccc(O)c(OC)c2)CC1 (stereo unspecified)	-4	-37*	28	0	-8
CS(=O)(=O)NN1C(=O)c2ccccc2NC1c1cccs1 (stereo unspecified)	0	1	3	0	-2
CCc1ccc(NC(=O)c2sc3nc(C)nc(N4CCN(c5ccccn5)CC4)c3c2C)cc1	3	-84*	2	1	-12
Cc1ccc(C(=O)Nc2cccc(C(=O)OCc3cc(=O)n4nc(C5CC5)sc4n3)c2)cc1	-4	-6	33*	-2	0
Cc1cc(C(=S)N2CCOCC2)c(C)n1-c1ccc(Cl)cc1	5	-31*	5	1	-3
Cc1cc(C(=O)CCC(=O)N2CCN(S(=O)(=O)c3ccccc3)CC2)c(C)s1	-9	8	2	0	2
O=C(Cn1c(=O)n(Cc2ccc3c(c2)OCO3)c(=O)c2ccccc21)Nc1cccc(Cl)c1	9	-7	6	2	2
CC(C)CC(NC(=O)C1CCC(C)CC1)C(=O)Nc1cccnc1 (stereo unspecified)	-7	-35*	0	0	-3
CC(C)N1CCc2c(sc(NC(=O)c3ccc(S(=O)(=O)N4CCOCC4)cc3)c2C(N)=O)C1	2	-4	2	10	-4
O=C(NC1(C(F)(F)F)C(=O)Nc2c1c(=O)[nH]c(=O)n2CCc1ccccc1)c1ccc(Cl)cc1 (stereo unspecified)	-8	-10	5	0	2
O=C(Nc1cccc(NC(=O)c2ccc(Cl)cc2)n1)c1ccc(Cl)cc1	1	-33*	6	1	-4
O=C(O)CCC(=O)NNC(=O)c1cccc(Br)c1	4	5	1	-1	-3
CC(C)(C)OC(=O)N1CCC(c2c(C(=O)NCCN3CCC(Cc4ccccc4)CC3)cnn2-c2ccc(F)cc2)CC1	3	-10	40*	2	2
CCCCn1c(N)c(N(CC)C(=O)c2c(CC)noc2C)c(=O)[nH]c1=O	-2	-14	3	0	-7
